Assay outcomes as filed in PubChem BioAssay.
TcdB GH inh = TcdB glycohydrolase inhibitors, primary screen, biochemical, single point, plate reader | TcdB glycohydrolase enzymatic assay | inhibition, % at 9.99 µM | hit rate 0.24% among 350,000; in the data active = inhibition above about 10%
Mtb BioA inh = M. tuberculosis BioA enzyme inhibitors, primary screen, biochemical, plate reader, single point, HTS | 7,8-diaminopelargonic acid synthase BioA (Mycobacterium tuberculosis) | purified M. tuberculosis BioA enzyme | inhibition, % at 9.99 µM | hit rate 0.096% among 360,000; in the data active = inhibition above about 40%
DUSP3 inh = VHR1 phosphatase inhibitors, primary screen, biochemical, absorbance, uHTS; Dual specificity protein phosphatase 3 (Homo sapiens), P51452; recombinant VHR phosphatase, pNPP absorbance; inhibition, % at 13.3 µM; hit rate 0.52% among 290,000; in the data active = inhibition above about 50%
Target sequence (P51452 whole entry, looked up): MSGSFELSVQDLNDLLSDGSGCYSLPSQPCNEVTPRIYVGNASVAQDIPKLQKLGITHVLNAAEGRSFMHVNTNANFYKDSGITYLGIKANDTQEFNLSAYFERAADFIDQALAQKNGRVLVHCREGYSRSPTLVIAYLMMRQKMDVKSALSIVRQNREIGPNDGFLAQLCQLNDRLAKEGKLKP
Vc quorum ag = inducers of Vibrio cholerae quorum light production without autoinducers, primary screen, BH1578 luxS cqsA deficient, single point; V. cholerae BH1578 lux reporter, luminescence, 6 h; activation, % at 18.7 µM; hit rate 0.16% among 350,000; in the data active = activation mostly above about 9.7%, no sharp cut-off
Yp Topo-I inh = Yersinia pestis topoisomerase I inhibitors, primary screen, biochemical, cleavage product accumulation, plate reader, single point | AID 504884, 2011 | hit rate 0.064% among 360,000 | DNA topoisomerase I (Yersinia pestis CO92) | activity, % at 10 µM | Y. pestis Topo-I cleavage product accumulation; in the data active = activity above about 50%, passing the limit was not always enough
Of the large screens only hits and unclear results are named; the others gave an inactive call. The list is not random: actives were taken first. Their share in the collection is about 0.73%.

CNC(C(=O)c1ccccc1)C(OC)c1ccccc1 (stereo not drawn)	none (no result: TcdB GH inh)
CCOC(=O)C1=C(N)n2c(s/c(=C\c3cccnc3)c2=O)=C(C(=O)OCC)C1c1cccnc1 (stereo not drawn)	DUSP3 inh 56.7 (no result: TcdB GH inh, Mtb BioA inh, Vc quorum ag, Yp Topo-I inh)
CC(=O)c1cccc(-c2ccnc3c2CC(C(=O)NCc2ccc(F)c(F)c2)O3)c1 (stereo not drawn)	none (no result: DUSP3 inh)
CCN(Cc1ccc(OC)c(COC)c1)CC1CCCN(CCc2cccc(OC)c2)C1 (stereo not drawn)	DUSP3 inh 54
COc1cccc(N2CC(C(=O)N3CCC4(CC3)CC(=O)c3ccccc3O4)CC2=O)c1 (stereo not drawn)	Yp Topo-I inh 217.2 (no result: DUSP3 inh)
Cn1cc(S(=O)(=O)N2CCN(c3ccccc3F)CC2)c(=O)n(C)c1=O	DUSP3 inh 53
CCNC(=O)C[C@@H]1CC[C@@H]2[C@H](COc3ccc(NC(=O)Nc4ccc(Cl)cc4)cc3C(=O)N2C)O1	none (no result: DUSP3 inh, Vc quorum ag, Yp Topo-I inh)
COc1ccc(CN(C)C[C@H]2OCCCC[C@@H](C)Oc3ccc(NC(=O)CCC(F)(F)F)cc3C(=O)N([C@@H](C)CO)C[C@@H]2C)cc1	none (no result: DUSP3 inh, Vc quorum ag, Yp Topo-I inh)
O=C(NCC(=O)N1CCN(Cc2ccccc2)CC1)c1ccc(Cl)cc1	DUSP3 inh 57.1
C[C@H](CO)N1C[C@H](C)[C@@H](CN(C)Cc2ccc(C(=O)O)cc2)OCCCC[C@H](C)Oc2ccc(NS(=O)(=O)c3ccc(Cl)cc3)cc2C1=O	none (no result: DUSP3 inh, Vc quorum ag, Yp Topo-I inh)
O=C(NC1CCN(C(=O)Nc2ccccc2)CC1)C1CCCCC1	DUSP3 inh 52 (no result: TcdB GH inh)
COc1ccc(CN2CCCC(C(=O)N3CCc4ccccc4C3)C2)cc1OC (stereo not drawn)	DUSP3 inh 59.1
COc1cc(/C=N/N2C(=O)C3C4C=CC(CC4)C3C2=O)ccc1O (stereo not drawn)	TcdB GH inh 18 (no result: Mtb BioA inh)
CO[C@H]1CN(C)C(=O)c2cc(NC(C)=O)ccc2OC[C@H](C)N(C(=O)c2ccccc2F)C[C@@H]1C	none (no result: DUSP3 inh, Vc quorum ag, Yp Topo-I inh)
COc1cccc(S(=O)(=O)N(C)C[C@H]2Oc3ncc(-c4cccc(C(=O)N(C)C)c4)cc3C(=O)N([C@@H](C)CO)C[C@H]2C)c1	none (no result: DUSP3 inh, Vc quorum ag, Yp Topo-I inh)
COc1ccc(NC(=O)/C(=C\c2ccccc2)NC(=O)c2ccco2)cc1	none (no result: Mtb BioA inh)
CCCn1c(SCC(=O)NC(C)(C)C)nnc1-c1ccco1	DUSP3 inh 53
Cc1ccc(NCCN(C)C)c2c(=O)c3cc(O)ccc3sc12	TcdB GH inh 21.3 (no result: Mtb BioA inh, DUSP3 inh)
Cn1c(=O)oc2cc(S(=O)(=O)NCc3ccccc3)ccc21	DUSP3 inh 50.9 (no result: TcdB GH inh)
Cc1cccc(N2CCN(C(=O)c3cc(COc4ccc(F)c(F)c4)on3)CC2)n1	DUSP3 inh 51
O=c1nc(-c2ccccc2)c2cc(SC(F)F)ccc2[nH]1	DUSP3 inh 53
COc1cc(OC)cc(N(C(=O)CNC(=O)c2ccco2)C(C(=O)NCC2CCCO2)c2ccccc2)c1 (stereo not drawn)	DUSP3 inh 58
C[C@@H]1CN([C@@H](C)CO)C(=O)c2cccc(NS(C)(=O)=O)c2O[C@H]1CN(C)C	none (no result: DUSP3 inh, Vc quorum ag, Yp Topo-I inh)
O=C1Nc2ccccc2C1(c1ccccc1)c1ccccc1	none (no result: TcdB GH inh)
CCCN(CCC)S(=O)(=O)c1cccc(C(=O)Nc2ccc3c(c2)OCO3)c1	DUSP3 inh 52 (no result: TcdB GH inh)
O=C(NCCN1CCOCC1)C1CC(=O)N(c2ccc(Cl)cc2)C1 (stereo not drawn)	DUSP3 inh 50.0
CCN(CC)c1ccc2nc3c4ccccc4c(=O)cc-3oc2c1	none (no result: Mtb BioA inh, Vc quorum ag, Yp Topo-I inh)
CC(=O)Nc1ccc(S(=O)(=O)NCC2CCC(C(=O)NCCCN(C)Cc3ccccc3)CC2)cc1 (stereo not drawn)	none
O=C(NC(NCc1cccnc1)C(Cl)(Cl)Cl)c1cccc2ccccc12 (stereo not drawn)	DUSP3 inh 53.8 (no result: TcdB GH inh)
CCn1c(SCC(=O)Nc2ccc(Cl)cc2)nc2nc3c(cc2c1=O)CCCC3	DUSP3 inh 59.9 (no result: TcdB GH inh)
O=[N+]([O-])c1ccc(N2CCN(C(=S)Nc3cccc(F)c3)CC2)cc1	DUSP3 inh 50
CN(C)C(=O)c1cccc(-c2cccc(-c3nc(C(=O)N4CCOCC4)cc4c3[C@@H](CCO)N([S@](=O)C(C)(C)C)C4)c2)c1	none (no result: DUSP3 inh, Vc quorum ag, Yp Topo-I inh)
CCN(CC)CCCNC(=O)c1nn2c(C(F)(F)F)cc(-c3ccccc3)nc2c1Cl	DUSP3 inh 59.7
COc1ccc(S(=O)(=O)Nc2ccc3c(c2)C(=O)N([C@@H](C)CO)C[C@@H](C)[C@H](CN(C)C(=O)NC2CCCCC2)OCCCC[C@H](C)O3)cc1	none (no result: DUSP3 inh, Vc quorum ag, Yp Topo-I inh)
COc1cc(CN2CCCC(C(=O)N3CCc4ccccc4C3)C2)cc(OC)c1OC (stereo not drawn)	none
CC=Cc1ccc2n(c1=O)C[C@@H]1[C@@H](CO)[C@H](C(=O)NCC)[C@H]2N1C(=O)c1ccc(F)cc1 (mixture of isomers)	none (no result: DUSP3 inh, Vc quorum ag, Yp Topo-I inh)
O=C1CSC(=Nc2ccc(O)cc2)N1	TcdB GH inh 15
CCCS(=O)(=O)n1nc(-c2ccccc2)cc1N	DUSP3 inh 54
CCCNC(=O)c1cc(C2CCCCN2S(=O)(=O)c2cccc3cccnc23)on1 (stereo not drawn)	none (no result: DUSP3 inh)
CCCN(C)C[C@@H]1Oc2ncc(C#Cc3ccccc3OC)cc2C(=O)N([C@H](C)CO)C[C@@H]1C	none (no result: DUSP3 inh, Vc quorum ag, Yp Topo-I inh)
Nc1ccc(C2(c3ccc(N)cc3)C(=O)Nc3ccccc32)cc1	DUSP3 inh 53 (no result: Mtb BioA inh)
C[C@H](CO)N1C[C@H](C)[C@@H](CN(C)S(=O)(=O)c2ccccc2)Oc2ccc(NC(=O)c3ccncc3)cc2CC1=O	none (no result: DUSP3 inh, Vc quorum ag, Yp Topo-I inh)
O=C(N1CCOCC1)C12CC3CC(C1)CC(C(=O)N1CCOCC1)(C3)C2	Vc quorum ag 5.6 (no result: TcdB GH inh)
CC(=NCCCn1ccnc1)c1c(-c2ccccc2)[nH]n(-c2nc3ccccc3s2)c1=O	Mtb BioA inh 41 (no result: TcdB GH inh)
C/C(=N\NC(=O)c1ccc(O)cc1)c1ccc(N2CCOCC2)cc1	none (no result: Mtb BioA inh)
CC(C)c1ccc(NC2CCCN(C(=O)c3ccccc3-c3ncc[nH]3)C2)cc1 (stereo not drawn)	DUSP3 inh 57
CCc1ccc(Nc2n[n+](-c3ccccc3)c(-c3ccc(OC)c(Br)c3)s2)cc1	TcdB GH inh 11
Cc1nc(SCC(=O)N2CCNC2=O)c(C#N)c(C)c1C	TcdB GH inh 12.7 (no result: DUSP3 inh)
Cc1ccc(-c2ccc3c(c2)O[C@@H](CN(C)Cc2ccc(F)cc2)[C@H](C)CN([C@@H](C)CO)S3(=O)=O)cc1	none (no result: DUSP3 inh, Vc quorum ag, Yp Topo-I inh)
CC(C)Oc1cccc(C(=O)C2CCCN(C(=O)CCc3cnn(C)c3)C2)c1 (stereo not drawn)	none
CCOC(=O)c1c(NC(C)=O)sc2c1CCC(C=NCCCN(CC)CC)=C2Sc1ccccc1	Vc quorum ag 20 (no result: TcdB GH inh, DUSP3 inh)
Cc1ccc(S(=O)(=O)Oc2ccccc2/C=C2\SC(=O)NC2=O)cc1	TcdB GH inh 10.6 (no result: Mtb BioA inh)
CCc1cccc(CC)c1NC(=O)c1ccccc1	none (no result: Mtb BioA inh)
COCC(=O)Nc1ccc2c(c1)[C@@H]1C[C@H](CC(=O)NCC(F)(F)F)O[C@H](CO)[C@@H]1O2	none (no result: DUSP3 inh, Vc quorum ag, Yp Topo-I inh)
O=C(NCCCn1ccnc1)c1cccc(Br)c1	DUSP3 inh 52.6
CCS(=O)(=O)n1nc(-c2ccccc2)cc1N	none
C[C@@H]1CCCCO[C@H](CN(C)Cc2ccc(C(=O)O)cc2)[C@@H](C)CN([C@@H](C)CO)C(=O)c2cc(NC(=O)Nc3ccc4c(c3)OCO4)ccc2O1	none (no result: DUSP3 inh, Vc quorum ag, Yp Topo-I inh)
CCOC(=O)c1cc(C)sc1N1C(=O)C2C3C=CC(C3)C2C1=O (stereo not drawn)	Vc quorum ag 30 (no result: TcdB GH inh)
COc1ccc2c3c([nH]c2c1)[C@H](CO)N(S(C)(=O)=O)CC31CCN(CC2CC2)CC1	none (no result: Mtb BioA inh, DUSP3 inh, Vc quorum ag, Yp Topo-I inh)
CCOC(=O)N1CCN(C(=S)NC(=O)c2ccc(F)c(F)c2)CC1	TcdB GH inh 11 (no result: Mtb BioA inh)
